The source of these data is PubChem BioAssay (NCATS).

Structures are written as SMILES. Several values for one entry are separate records, joined by “and”; a condition that tells them apart may be missing. Equal values may be shown once. Records with an inconclusive call do not appear. Activity calls are given as the source filed them. Unless noted, the call rests on the fitted dose curve; in most records, active means well fitted curve in the direction sought with a large enough effect; inconclusive means small, poorly fitted or top-dose-only effect, or another doubt; inactive means no such curve, though single readings can be large; an effect the other way counts as inactive or inconclusive.

Assay [1] concerns the target Tumor necrosis factor (Homo sapiens) (UniProt P01375). As to the kind of experiment: qHTS assay to identify small molecules that stimulate Tumor Necrosis Factor-alpha (TNF-alpha) secretion (AID 651757; active means well fitted curve in the direction sought with a large enough effect in the signal ratio; the % refers to the signal ratio; further: 0% is about no effect). The gist of the method:
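Secreted TNF-alpha from compound-treated THP-1 cells (17 hrs, 37 C) was quantified with a homogeneous time-resolved fluorescence antibody assay.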
(Quantitative high-throughput screening tests each substance at several concentrations.)

The nature of assay [2]: qHTS assay for environmental chemicals that activate the Aryl hydrocarbon Receptor (AhR) signaling pathway (AID 651777). Further: nearly all actives have a fitted effect of over 15% in size. Further: potency means the concentration at half of the fitted maximal effect. On activation: % of control where 0% means no effect. As to conditions: 1A2-DRE human hepatoma cells, luciferase, 24 h; activation: stronger effect = higher value. Summed up: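 Human hepatoma 1A2-DRE cells stably carrying a DRE/CYP1A2 promoter–luciferase reporter, 1,200 cells/well, exposed to compound 24 hr at 37 C. Luciferase read by One-Glo luminescence after 30 min at room temperature; increased signal marks AhR activation.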

Assay [3] concerns the target Peroxisome proliferator-activated receptor alpha (Homo sapiens) (UniProt Q07869). As to the kind of experiment: qHTS assay for small molecule agonists of the peroxisome proliferator-activated receptor alpha (PPARalpha) signaling pathway (AID 651778). Further: % of control where 0% means no effect. The settings on record: PathHunter PPARalpha complementation, chemiluminescence, 6 h; max response: stronger effect = higher value. The gist of the method: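 Cells plated at 2,000/well and held overnight at 37 C, 5% CO2, then compound added by pin tool for 6 hr; after PathHunter detection reagent and 60 min at room temperature, chemiluminescence from enzyme complementation was read.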

Assay [4] addresses Nuclear receptor ROR-gamma (Homo sapiens) (UniProt P51449). Nature of the assay: qHTS assay for small molecule antagonists of the retinoid-related orphan receptor gamma (ROR-gamma) signaling pathway (AID 651802). Further: nearly all actives have a fitted effect of over 60% in size. Further: potency means the concentration at half of the fitted maximal effect. Summed up: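 Antagonism is scored as a fall in luminescence from a RORE-luciferase reporter in CHO cells expressing ROR under a TET-inducible promoter, measured 16hr after doxycycline induction in the presence of compound.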

Assay [5] can be described thus: qHTS assay for small molecule antagonists of the retinoid-related orphan receptor gamma (ROR-gamma) signaling pathway - cell viability counter screen (AID 720652; active means well fitted curve in the direction sought with a large enough effect in the repeat runs; an effect the other way counts as inactive or inconclusive;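 further: compound exposure lasted 16 hr before ATP read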; further: potency means the concentration at half of the fitted maximal effect). The gist of the method:
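Cytotoxicity is quantified via intracellular ATP (CellTiter-Glo luminescence) in doxycycline-induced CHO ROR response element-luciferase reporter cells treated with compound for 16 hr at 37 C, 5% CO2.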

A short description of assay [6]: qHTS assay for small molecule agonists of the antioxidant response element (ARE) signaling pathway measured by Nrf2-dependant transcriptional activity - cell viability counter screen (AID 720653; active means well fitted curve in the direction sought with a large enough effect in the repeat runs; an effect the other way counts as inactive or inconclusive; further: on the % scale 0 is the no-effect control and ±100 the full control effect). As to conditions: ARE-bla HepG2 viability, CellTiter-Glo ATP luminescence, 16 h; stronger effect = lower value. The gist of the method:
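ARE-bla HepG2 cells (2,000/well) rested 5 hrs at 37C/5% CO2, then exposed to compounds in DMSO for 16 hrs. Viability was read in the same wells as intracellular ATP by luminescence, 30 min at room temperature after reagent addition.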

Assay [7] in a line: qHTS assay for cell viability of HEK293 cells (AID 743288). Further: on the % scale 0 is the no-effect control and ±100 the full control effect; nearly all actives have a fitted effect of over 50% in size. The settings on record: ATP luminescence (CellTiter-Glo), 18 h, stronger effect = lower value. The gist of the method:
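Parental HEK293 cells, 2,000 per well, preincubated at least 5 h at 37 C, then exposed to compounds in DMSO for 18 h at 37 C. Viability by CellTiter-Glo ATP luminescence after 30 min at room temperature.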

Assay [8] can be described thus: qHTS assay for cell viability of the p53RE-bla HCT-116 cell line (AID 743292). Further: on the % scale 0 is the no-effect control and ±100 the full control effect; nearly all actives have a fitted effect of over 55% in size. The gist of the method:
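CellSensor p53RE-bla HCT-116 cells (4,000/well) pre-incubated 5 h at 37 C, then exposed to compounds in DMSO for 16 h at 37 C. Viability read as ATP content by CellTiter-Glo luminescence after 30 min at room temperature.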

Assay [9] can be described thus: qHTS assay to identify small molecules that stimulate interleukin-8 (IL-8) secretion (AID 651758; active means well fitted activation curve with a large enough effect in the signal ratio; the % refers to the signal ratio; further: 0% is about no effect). Summed up: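 THP-1, 2000 cells/well; cpd 16 h, 37 C; add cryptate + XL665 anti-IL-8 Abs; RT 1-3 h; TR-FRET read.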
The nature of assay [10]: qHTS assay for small molecule agonists of the antioxidant response element (ARE) signaling pathway measured by Nrf2-dependant transcriptional activity (AID 720636; active means well fitted curve in the direction sought with a large enough effect in the repeat runs; an effect the other way counts as inactive or inconclusive; further: potency means the concentration at half of the fitted maximal effect; on activation: % of control where 0% means no effect). Summed up:
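ARE-luc HepG2 cells carrying an Nrf2-responsive luciferase reporter, in medium with 1% dialyzed FBS, exposed to compound for 16 hr at 37 C, 5% CO2. Luminescence read 30 min after ONE-Glo addition.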

Assay [11] can be described thus: qHTS Assay for Identifying Gametocytocidal Compounds (AID 743244). Further: potency means the concentration at half of the fitted maximal effect.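 On max response: on the % scale 0 is the no-effect control and ±100 the full control effect; actives lower the fluorescent signal which means gametocytes are killed.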 As to conditions: P. falciparum 3D7 stage III-V gametocytes, alamarBlue, 72 h; max response: stronger effect = lower value. The gist of the method: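 Late gametocytes (III–V), P. falciparum 3D7; 72 h drug, then 24 h alamarBlue; resazurin reduction read by fluorescence.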
Assay [12] deals with Tyrosine-protein kinase Yes (Homo sapiens) (UniProt P07947). As to the kind of experiment: qHTS for small molecule inhibitors of Yes1 kinase: Primary Screen (AID 686947).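 Further: plate controls were DMSO with enzyme for no effect and no-enzyme DMSO wells for full effect; nearly all actives have a fitted effect of over 60% in size.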 Summed up: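 ADP-Glo luminescence readout; final 4 nM Yes1, 0.1 mM ATP, 0.3 mg/mL poly(E4Y), Tris pH 7.5, MgCl2, DTT, Brij-35. 20 min compound preincubation, 60 min reaction at RT. Normalized to DMSO wells with and without enzyme.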

A short description of assay [13]: qHTS for small molecule inhibitors of Yes1 kinase: Counter Assay (AID 686950).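 Further: no kinase present so only ADP-Glo detection of a fixed ADP amount is tested; luminescence from ADP-Glo reporting ADP in a fixed ATP and ADP mixture; 0% = DMSO wells with ATP plus ADP and -100% = ATP-only wells without ADP.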 The gist of the method:
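Enzyme-free ADP-Glo interference check: compounds were preincubated 20 min in buffer, then an ATP/ADP mix (0.08 mM ATP, 0.02 mM ADP final) was added for 60 min at room temperature before two-step ADP-Glo luminescence detection.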

The nature of assay [14]: qHTS profiling for inhibitors of Plasmodium falciparum (3D7) proliferation (AID 743322).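 Further: infected erythrocytes exposed to compound for 72 h before lysis; 100% = DMSO vehicle wells and 0% = 0.29 µM artemisinin.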 The settings on record: P. falciparum 3D7 proliferation; at 28.7 µM (top of the series) unless noted. The gist of the method:
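Erythrocytes infected with P. falciparum (0.3% parasitemia, 2.5% hematocrit) incubated with compounds 72 h at 37 C, 5% CO2. Lysis with saponin/Triton buffer containing SYBR Green I, overnight at room temperature in the dark; DNA fluorescence (485/535 nm) normalised to 0.29 uM artemisinin and DMSO.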

Chain of Tumor necrosis factor (Homo sapiens) (P01375 whole entry, looked up): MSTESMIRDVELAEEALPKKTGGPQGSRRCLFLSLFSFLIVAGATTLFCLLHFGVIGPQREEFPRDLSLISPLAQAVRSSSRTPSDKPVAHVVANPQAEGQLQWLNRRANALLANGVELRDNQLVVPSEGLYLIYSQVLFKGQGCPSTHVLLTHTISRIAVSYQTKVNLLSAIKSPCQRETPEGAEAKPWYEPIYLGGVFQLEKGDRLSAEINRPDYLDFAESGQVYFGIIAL
Chain of Peroxisome proliferator-activated receptor alpha (Homo sapiens) (Q07869 whole entry, looked up): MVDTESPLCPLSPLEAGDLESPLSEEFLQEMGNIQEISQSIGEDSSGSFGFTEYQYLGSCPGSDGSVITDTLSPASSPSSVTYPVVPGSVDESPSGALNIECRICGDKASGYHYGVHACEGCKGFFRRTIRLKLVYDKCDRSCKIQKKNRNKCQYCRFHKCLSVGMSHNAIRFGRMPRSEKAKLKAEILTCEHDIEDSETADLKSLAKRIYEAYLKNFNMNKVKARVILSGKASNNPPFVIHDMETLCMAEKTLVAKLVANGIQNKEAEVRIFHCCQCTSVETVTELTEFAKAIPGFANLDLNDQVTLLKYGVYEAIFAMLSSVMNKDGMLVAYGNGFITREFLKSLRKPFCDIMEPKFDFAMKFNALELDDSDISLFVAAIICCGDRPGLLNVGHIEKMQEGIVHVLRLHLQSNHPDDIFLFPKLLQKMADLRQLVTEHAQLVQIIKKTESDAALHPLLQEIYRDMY
Chain of Nuclear receptor ROR-gamma (Homo sapiens) (P51449 whole entry, looked up): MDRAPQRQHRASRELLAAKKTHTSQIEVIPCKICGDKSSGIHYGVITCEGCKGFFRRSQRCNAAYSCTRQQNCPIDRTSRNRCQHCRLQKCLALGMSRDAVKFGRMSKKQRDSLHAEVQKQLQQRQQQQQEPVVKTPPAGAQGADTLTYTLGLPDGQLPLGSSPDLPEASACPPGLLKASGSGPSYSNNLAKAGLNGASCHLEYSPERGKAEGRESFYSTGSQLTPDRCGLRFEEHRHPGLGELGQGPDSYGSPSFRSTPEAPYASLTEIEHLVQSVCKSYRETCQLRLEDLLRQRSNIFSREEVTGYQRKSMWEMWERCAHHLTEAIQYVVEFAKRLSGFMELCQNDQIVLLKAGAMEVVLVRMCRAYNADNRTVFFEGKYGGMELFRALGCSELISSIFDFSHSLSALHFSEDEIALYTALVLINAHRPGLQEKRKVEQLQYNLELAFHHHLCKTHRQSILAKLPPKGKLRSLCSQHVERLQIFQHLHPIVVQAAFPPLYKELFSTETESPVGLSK
Chain of Tyrosine-protein kinase Yes (Homo sapiens) (P07947 whole entry, looked up): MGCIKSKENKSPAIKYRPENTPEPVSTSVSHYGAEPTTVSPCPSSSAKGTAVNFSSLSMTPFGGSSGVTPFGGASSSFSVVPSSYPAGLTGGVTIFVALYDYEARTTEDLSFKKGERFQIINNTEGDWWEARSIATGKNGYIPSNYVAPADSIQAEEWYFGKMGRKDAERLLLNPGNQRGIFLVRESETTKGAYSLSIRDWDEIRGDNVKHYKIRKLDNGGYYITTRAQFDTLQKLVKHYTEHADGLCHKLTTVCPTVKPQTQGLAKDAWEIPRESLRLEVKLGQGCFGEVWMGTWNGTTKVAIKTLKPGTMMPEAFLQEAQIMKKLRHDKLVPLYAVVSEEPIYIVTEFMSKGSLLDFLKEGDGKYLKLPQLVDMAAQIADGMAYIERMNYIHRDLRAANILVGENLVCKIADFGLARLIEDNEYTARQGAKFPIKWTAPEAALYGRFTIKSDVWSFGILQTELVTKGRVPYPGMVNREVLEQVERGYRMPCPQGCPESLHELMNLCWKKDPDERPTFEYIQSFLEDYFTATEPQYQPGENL

In the case of `C=C(CC)C(=O)c1ccc(OCC(=O)O)c(Cl)c1Cl`, the call in assay [1] and in assay [8] was inactive. In addition, the activation in [2] is 2.74% (inactive). Moreover, the max response is -4.86% (inactive) in [3], 6.68% (inactive) in assay [6] and -7.15% (inactive) in [7]. Besides, in [4], the Potency was 37.6 µM (active). Besides, the Potency result in assay [5] was “inactive”.

`Oc1c(I)cc(Cl)c2cccnc12`: the outcome in assay [1] was inactive. For the same molecule, the Potency result in assay [9] was “inactive”. The Potency was 44.7 µM (active) in assay [2], 23.7 µM (active) in assay [4], 5.96 µM (active) in assay [10] and 7.94 µM (active) in [11]. Moreover, the max response in [3] is 1.34% (inactive); in [6] it was -8.01% (inactive).

As to `Nc1ccn([C@@H]2O[C@H](CO)[C@@H](O)C2(F)F)c(=O)n1`, the outcome in assay [12] and in assay [13] was inactive. The max response in [11] was 15.6% (inactive) and -5% (inactive). Further, the remaining parasite growth % (stronger effect = lower value) in assay [14] was -1.17% [at 57.5 µM].

For `COc1cccc2c1C(=O)c1c(O)c3c(c(O)c1C2=O)C[C@@](O)(C(C)=O)C[C@@H]3O[C@H]1C[C@H](N)[C@H](O)[C@H](C)O1`, in assay [3], the max response is -9.3% (inactive). Moreover, the Potency in assay [4] was 18.8 µM (active); in assay [5] it was 13.3 µM (active); in assay [11], 6.31 µM (active). Besides, the call in assay [8] was inactive.

As for `Nc1ccc(C(=O)O)cc1`, the molecule was classed as inactive in [1] and in assay [8]. Besides, the Potency entry in [9], in assay [4], in [10] and in assay [5] was “inactive” in each case. The activation in assay [2] is -0.596% (inactive). In addition, the max response was 2.41% (inactive) in [3], 2.28% (inactive) in assay [6], -1.31% (inactive) in assay [11] and 7.36% (inactive) in [7].

For `CCN1CCC[C@H]1CNC(=O)c1c(OC)ccc(Br)c1OC`, the max response in assay [11] is -8.08% (inactive).

`CO/N=C1\CN(c2nc3c(cc2F)c(=O)c(C(=O)O)cn3C2CC2)CC1CN` (centres undefined): the max response in assay [11] was -1.09% (inactive).

On to `CC(=O)N(O)CCCCCNC(=O)CCC(=O)N(O)CCCCCNC(=O)CCC(=O)N(O)CCCCCN`, for which, in assay [11], the max response is 17.5% (inactive).
